One may read the inhibition as the drop in the measured response relative to a control, in per cent.

Among the data in PubChem BioAssay are growth inhibition, inhibition and outcome values, retold here.

The nature of assay [1]: antimalarial activity against Dd2 strain (AID 2302;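 active = growth inhibition above 50% at the single 2 µM test dose, taken to imply half-maximal potency below 2 µM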;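 note: 0% = DMSO untreated growth and 100% = chloroquine plus artemisinin killed control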). The conditions noted are these: P. falciparum Dd2 in RBCs, LDH growth readout, 72 h; at 2 µM; stronger effect = higher value.
The nature of assay [2]: human hepatoma cell viability loss – ATP luminescence, cytotoxicity control for P. falciparum antimalarial project, primary screen (AID 2303;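 active = inhibition above 50%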;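 note: 0% = DMSO wells and 100% = digitonin-killed cells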). The settings on record: HepG2 viability, 24-48 h, at 10 µM, stronger effect = higher value.
Assay [3] addresses L-lactate dehydrogenase (Plasmodium falciparum (isolate CDC / Honduras)) (UniProt Q27743). Nature of the assay: PfLDH activity inhibition – cell lysate, 3D7 strain, counter-screen for P. falciparum growth inhibition project (AID 2304).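 Note: 0% = vehicle and 100% = reference inhibitor.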 The conditions noted are these: P. falciparum 3D7 crude extract, LDH APAD/NBT absorbance; at 2 µM; stronger effect = higher value. (In general: Counterscreens check selectivity or assay interference.)

Assay [4] can be described thus: inhibition of 3D7 malaria parasite growth – strain 3D7 (AID 2306).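 Note: 0% = DMSO wells and 100% = chloroquine plus artemisinin control wells.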 The settings on record: P. falciparum 3D7 erythrocytic growth, LDH absorbance, 72 h; at 2 µM; stronger effect = higher value.
Assay [5] concerns the target Calcium-dependent protein kinase 1 (Plasmodium falciparum (isolate 3D7)) (UniProt P62344). Nature of the assay: PfCDPK1 kinase inhibitors, biochemical, TCAMS library (AID 1159585; cut-off not given, nearly all actives have IC50 up to about 0.98 µM;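 note: inhibitors leave more ATP so luminescence rises with inhibition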). The settings on record: recombinant PfCDPK1, Kinase-Glo ATP depletion luminescence. Background: In Kinase-Glo more light means more ATP remaining.
The target in assay [6] is Plasmodium falciparum protein kinase 6 (PK6, PF3D7_1337100) (UniProt Q8IDW1). The assay can be described thus: PfPK6 kinase inhibitors, biochemical, TCAMS library (AID 1159586). The conditions noted are these: recombinant PfPK6, Kinase-Glo ATP depletion luminescence.
Chain of Plasmodium falciparum protein kinase 6 (PK6, PF3D7_1337100) (Q8IDW1 1-305): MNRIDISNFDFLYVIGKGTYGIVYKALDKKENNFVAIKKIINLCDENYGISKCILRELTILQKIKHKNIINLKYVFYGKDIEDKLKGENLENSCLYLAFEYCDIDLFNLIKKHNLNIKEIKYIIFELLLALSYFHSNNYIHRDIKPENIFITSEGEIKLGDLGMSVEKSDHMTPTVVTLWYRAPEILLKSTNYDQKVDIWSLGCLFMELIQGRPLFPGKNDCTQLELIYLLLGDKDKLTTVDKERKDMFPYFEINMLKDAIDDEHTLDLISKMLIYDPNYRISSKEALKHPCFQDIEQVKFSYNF
In assay [7] the target is Protein kinase 7 (PK7), Plasmodium falciparum 3D7 (PF3D7_0213400) (UniProt Q7YTF7). The assay can be described thus: inhibition of Plasmodium PK7 catalytic activity – biochemical, TCAMS antimalarial set, Kinase-Glo luminescence (AID 1159587). The settings on record: recombinant PfPK7, Kinase-Glo ATP depletion luminescence.
Chain of Protein kinase 7 (PK7), Plasmodium falciparum 3D7 (PF3D7_0213400) (Q7YTF7 1-343): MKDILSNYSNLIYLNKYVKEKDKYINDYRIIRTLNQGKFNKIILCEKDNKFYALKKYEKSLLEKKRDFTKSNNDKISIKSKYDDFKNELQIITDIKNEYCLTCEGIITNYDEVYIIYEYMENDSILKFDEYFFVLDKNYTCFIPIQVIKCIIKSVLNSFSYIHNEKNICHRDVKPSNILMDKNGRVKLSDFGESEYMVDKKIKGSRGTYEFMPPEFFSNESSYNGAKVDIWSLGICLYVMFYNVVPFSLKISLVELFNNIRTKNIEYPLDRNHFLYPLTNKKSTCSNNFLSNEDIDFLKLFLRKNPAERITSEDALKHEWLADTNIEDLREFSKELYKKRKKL
Assay [8] deals with Calcium-dependent protein kinase 4 (Plasmodium falciparum (isolate 3D7)) (UniProt Q8IBS5). The assay can be described thus: PfCDPK4 kinase inhibitors, biochemical, TCAMS library (AID 1159588; cut-off not given, nearly all actives have IC50 up to about 0.91 µM). The settings on record: recombinant PfCDPK4, Kinase-Glo ATP depletion luminescence.
Chain of Calcium-dependent protein kinase 4 (Plasmodium falciparum (isolate 3D7)) (Q8IBS5 whole entry, looked up): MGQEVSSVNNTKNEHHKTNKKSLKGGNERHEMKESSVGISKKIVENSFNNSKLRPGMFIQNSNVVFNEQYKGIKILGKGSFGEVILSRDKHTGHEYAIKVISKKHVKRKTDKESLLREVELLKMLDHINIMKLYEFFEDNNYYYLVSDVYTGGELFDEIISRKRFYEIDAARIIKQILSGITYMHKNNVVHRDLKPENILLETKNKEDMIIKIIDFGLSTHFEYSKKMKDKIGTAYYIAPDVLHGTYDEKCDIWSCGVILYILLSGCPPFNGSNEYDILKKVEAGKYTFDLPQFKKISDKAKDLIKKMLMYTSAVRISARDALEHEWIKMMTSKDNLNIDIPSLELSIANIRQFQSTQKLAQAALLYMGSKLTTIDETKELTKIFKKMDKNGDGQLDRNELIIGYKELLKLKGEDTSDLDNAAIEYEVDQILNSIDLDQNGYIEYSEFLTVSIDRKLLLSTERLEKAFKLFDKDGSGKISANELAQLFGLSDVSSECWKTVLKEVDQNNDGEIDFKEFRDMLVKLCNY

A number with no mark means an inactive call. For part of these data: Entries with a potency or affinity are not part of this list. Calls of active or inactive are those of the source. Unless noted, the rule behind the calls is not given here.

Chain of L-lactate dehydrogenase (Plasmodium falciparum (isolate CDC / Honduras)) (Q27743 whole entry, looked up): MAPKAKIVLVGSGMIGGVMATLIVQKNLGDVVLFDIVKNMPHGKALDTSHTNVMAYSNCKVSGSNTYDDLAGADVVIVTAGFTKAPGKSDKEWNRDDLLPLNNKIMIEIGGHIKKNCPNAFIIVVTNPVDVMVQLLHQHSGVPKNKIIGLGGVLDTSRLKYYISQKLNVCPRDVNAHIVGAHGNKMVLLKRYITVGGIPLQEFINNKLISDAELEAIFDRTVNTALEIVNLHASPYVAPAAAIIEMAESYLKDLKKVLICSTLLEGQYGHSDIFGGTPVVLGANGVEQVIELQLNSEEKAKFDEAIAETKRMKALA
Chain of Calcium-dependent protein kinase 1 (Plasmodium falciparum (isolate 3D7)) (P62344 whole entry, looked up): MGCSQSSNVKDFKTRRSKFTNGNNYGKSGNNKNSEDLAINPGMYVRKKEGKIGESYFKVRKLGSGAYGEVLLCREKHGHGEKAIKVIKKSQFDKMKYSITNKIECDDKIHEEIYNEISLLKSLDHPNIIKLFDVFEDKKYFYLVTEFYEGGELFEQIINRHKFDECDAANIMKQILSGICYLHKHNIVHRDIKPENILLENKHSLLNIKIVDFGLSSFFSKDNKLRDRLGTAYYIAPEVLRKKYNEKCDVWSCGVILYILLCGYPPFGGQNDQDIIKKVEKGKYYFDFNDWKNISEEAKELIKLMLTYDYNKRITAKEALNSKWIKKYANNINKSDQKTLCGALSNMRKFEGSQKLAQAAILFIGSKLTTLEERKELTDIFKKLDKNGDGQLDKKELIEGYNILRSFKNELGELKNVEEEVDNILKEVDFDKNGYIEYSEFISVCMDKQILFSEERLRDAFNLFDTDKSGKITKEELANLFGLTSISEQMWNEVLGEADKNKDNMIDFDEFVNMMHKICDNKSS

For the compound `Cc1c(F)cc(C(=O)NC2CC2)cc1-c1ccc2c(cnn2S(=O)(=O)c2ccc(Cl)s2)c1`, the growth inhibition in assay [1] is 50% (active); in assay [4], 81% (active). Moreover, the inhibition in assay [2] is 24%; in assay [3], -4%. In addition, the outcome in assay [5], in assay [6], in assay [7] and in assay [8] was inactive.
Take `O=C(Nc1ccc(-c2nc3ccccc3[nH]2)cc1)c1ccc(N2CCOCC2)c([N+](=O)[O-])c1`: the growth inhibition in assay [1] is 28%; in assay [4], 101% (active). Also, the inhibition is 47% in assay [2] and -8% in assay [3]. The outcome in assay [5], in assay [6], in assay [7] and in assay [8] was inactive.
With `COc1cc(Nc2ccnc3ccc(C(C)(C)C)cc23)cc(OC)c1OC`, the results for the growth inhibition in assay [1] and in assay [4] were 80% (active) and 100% (active), respectively. Besides, the inhibition was 12% in assay [2] and 1% in assay [3]. The outcome in assay [5], in assay [6], in assay [7] and in assay [8] was inactive.
Turning to `O=C(Nc1cn(-c2ccc(OCc3cccc(F)c3)c(Cl)c2)c2ncncc12)c1ccncc1`, the growth inhibition in assay [1] is 81% (active); in assay [4], 100% (active). Further, the inhibition in assay [2] was 13%; in assay [3], 0%. Moreover, the outcome in assay [5], in assay [6], in assay [7] and in assay [8] was inactive.
Regarding `N#CCOc1c(C2CCN(CCCCNC(=O)c3ccc(-c4ccc(C(F)(F)F)cc4)cc3)CC2)ccc2c1CCCC2`, the values for the growth inhibition in assay [1] and in assay [4] were 48% and 97% (active), respectively. Also, the values for the inhibition in assay [2] and in assay [3] were 59% (active) and 4%, respectively. Moreover, the result in assay [5], in assay [6], in assay [7] and in assay [8] was inactive.
Regarding `CCN(CC)CCN(Cc1ccc(-c2ccc(C(F)(F)F)cc2)cc1)C(=O)Cn1cc(Cc2cnn(C)c2)c(=O)nc1/C=C/c1ccc(F)cc1`, the growth inhibition was 91% (active) in assay [1] and 96% (active) in assay [4]. For the same compound, the inhibition in assay [2] was 6%; in assay [3], 3%. Further, the outcome in assay [5], in assay [6], in assay [7] and in assay [8] was inactive.
With `COc1ccc(Cn2ccc3c4c(N)nc(N)nc4ccc32)cc1`, the growth inhibition is 93% (active) in assay [1] and 101% (active) in assay [4]. Further, the figures for the inhibition in assay [2] and in assay [3] were 90% (active) and 7%, respectively. Moreover, the outcome in assay [5], in assay [6], in assay [7] and in assay [8] was inactive.
Regarding `Cc1cc(NC2CCCC2)nc(Nc2ccc(F)cc2)n1`, the growth inhibition in assay [1] is 74% (active); in assay [4] it was 100% (active). In addition, the inhibition in assay [2] was 22%; in assay [3], -3%. Moreover, the result in assay [5], in assay [6], in assay [7] and in assay [8] was inactive.
Take `O=C(CCCCCNC(=O)c1ccc(O)c(-c2ccc(Cl)c(Cl)c2)c1)NC1CCCc2ccccc21` (stereo not drawn): the growth inhibition was 13% in assay [1] and 97% (active) in assay [4]. In addition, the inhibition in assay [2] was -7%; in assay [3], -6%. In addition, the outcome in assay [5], in assay [6], in assay [7] and in assay [8] was inactive.
For the compound `CN1CCN(CCCN(Cc2cccc(-c3ccc(CNCCc4ccccc4)cc3)c2)C(=O)c2cccs2)CC1`, the growth inhibition in assay [1] was 97% (active); in assay [4], 101% (active). The inhibition in assay [2] is 86% (active); in assay [3], 2%. Besides, the result in assay [5], in assay [6], in assay [7] and in assay [8] was inactive.
In the case of `CC(C)CCNCc1ccc(OCc2cccc(C(=O)Nc3ccccc3)c2)c(I)c1`, the growth inhibition is 59% (active) in assay [1] and 100% (active) in assay [4]. The inhibition in assay [2] is 25%; in assay [3] it was 0%. The result in assay [5], in assay [6], in assay [7] and in assay [8] was inactive.
With `O=C(Nc1ccon1)c1cc(-c2cccnc2)nc2ccc(Cl)cc12`, the growth inhibition in assay [1] is 76% (active); in assay [4], 98% (active). Further, the values for the inhibition in assay [2] and in assay [3] were -4% and 6%, respectively. The result in assay [5], in assay [6], in assay [7] and in assay [8] was inactive.
`CC(O)C1CCCCN1C(=O)c1cccc(-c2ccc(-c3nc4ccccc4[nH]3)s2)c1` (stereo not drawn): the growth inhibition in assay [1] is 23%; in assay [4], 100% (active). The inhibition in assay [2] was 24%; in assay [3] it was -1%. The result in assay [5], in assay [6], in assay [7] and in assay [8] was inactive.
With `COc1ccc(C(C(=O)NC2CCN(C[C@H](O)c3ccnc4ccc(OC)cc34)CC2)N2CCN(c3ccc([N+](=O)[O-])cc3)CC2)cc1` (stereo partly drawn), the results for the growth inhibition in assay [1] and in assay [4] were 80% (active) and 99% (active), respectively. In addition, the figures for the inhibition in assay [2] and in assay [3] were 17% and -3%, respectively. In addition, the outcome in assay [5], in assay [6], in assay [7] and in assay [8] was inactive.
On to `O=C(Nc1ccc2ccccc2c1)c1ccc(CN2CCC(Cc3ccccc3)CC2)cc1`, for which the growth inhibition in assay [1] is 10%; in assay [4], 95% (active). The inhibition in assay [2] was 38%; in assay [3] it was -8%. Also, the outcome in assay [5], in assay [6], in assay [7] and in assay [8] was inactive.
For the compound `FC(F)(F)c1ccc2nc(-c3ccc(-c4ccc(CN5CCN(c6ccncc6)CC5)cc4)s3)[nH]c2c1`, the growth inhibition in assay [1] was 50% (active); in assay [4] it was 100% (active). Further, the inhibition in assay [2] is 97% (active); in assay [3], 2%. Further, the result in assay [5], in assay [6], in assay [7] and in assay [8] was inactive.
For the compound `COc1ccc(Nc2nccc(-c3ccc4c(-c5ccsc5)cnc(N)c4c3)n2)cc1`, the growth inhibition in assay [1] is 98% (active); in assay [4], 101% (active). Moreover, the inhibition was 38% in assay [2] and -1% in assay [3]. Also, the result in assay [5], in assay [6], in assay [7] and in assay [8] was inactive.
With `O=C(NCCCCCN1CCC(c2c[nH]c3ccccc23)CC1)c1ccc(-c2ccccc2)nc1`, the growth inhibition in assay [1] was 13%; in assay [4], 87% (active). Further, the inhibition in assay [2] is 43%; in assay [3] it was 1%. Further, the result in assay [5], in assay [6], in assay [7] and in assay [8] was inactive.
Turning to `Cc1cc2[nH]c(-c3ccc(C(=O)NCCCN4CCN(c5cccc(Cl)c5)CC4)cc3F)nc2cc1Cl`, the growth inhibition was 79% (active) in assay [1] and 99% (active) in assay [4]. Also, the inhibition in assay [2] was -2%; in assay [3], 5%. The result in assay [5], in assay [6], in assay [7] and in assay [8] was inactive.
As to `COc1cc(CNC[C@@H](O)[C@H](Cc2ccccc2)NC(=O)c2cc(OC(C)C)cc(N3CCCCS3(=O)=O)c2)cc(OC)c1`, the results for the growth inhibition in assay [1] and in assay [4] were 94% (active) and 100% (active), respectively. For the same compound, the figures for the inhibition in assay [2] and in assay [3] were 7% and 4%, respectively. In addition, the result in assay [5], in assay [6], in assay [7] and in assay [8] was inactive.
In the case of `Oc1ccc(CCNc2nc(NCc3ccccc3Oc3ccc(C(F)(F)F)cc3)nc(N3CCNCC3)n2)cc1`, the growth inhibition was 2% in assay [1] and 86% (active) in assay [4]. The results for the inhibition in assay [2] and in assay [3] were 26% and 0%, respectively. In addition, the outcome in assay [5], in assay [6], in assay [7] and in assay [8] was inactive.
